# Laboratory results: PubChem BioAssay (NCI)
# This is part of a sample that, as a whole, favours compounds with a hit. Of some 79,000 tested, about 15% had one in any assay. A number with no mark means an inactive call. Activity calls are given as the source filed them. Rule as the data show it: active = growth inhibition above about 70%; inactive = the rest.
# Assays:
# [1] = NCI Yeast Anticancer Drug Screen. Data for the rad50 strain (AID 155);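 also: 0% = growth of vehicle-only cultures of the same strain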; settings: S. cerevisiae rad50 strain growth inhibition, stronger effect = higher value
# In short: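 Readout: growth inhibition relative to vehicle-treated cultures. Compound exposure was carried out in a genetically defined yeast strain deficient in DNA damage repair.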
# [2] = NCI Yeast Anticancer Drug Screen. Data for the mec2-1 strain (AID 157); settings: S. cerevisiae mec2-1 strain, stronger effect = higher value
# In short: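 Readout is yeast growth inhibition, normalised to vehicle-treated controls, in the mec2-1 strain exposed to compound.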
# [3] = NCI Yeast Anticancer Drug Screen. Data for the sgs1 mgt1 strain (AID 161);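 also: 0% = growth of cultures given vehicle only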; settings: S. cerevisiae sgs1 mgt1 strain, stronger effect = higher value
# In short: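 Percent growth inhibition was derived by comparing compound-exposed mutant yeast with vehicle-exposed cultures. The strain carries alterations in DNA damage repair.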
# [4] = NCI Yeast Anticancer Drug Screen. Data for the cln2 rad14 strain (AID 165);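 also: 0% = growth equal to vehicle treated cultures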; settings: S. cerevisiae cln2 rad14 strain, stronger effect = higher value
# In short: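 Relative to vehicle controls, growth inhibition of compound-treated cln2 rad14 yeast was recorded.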
# [5] = NCI Yeast Anticancer Drug Screen. Data for the bub3 strain (AID 167); settings: S. cerevisiae bub3 mutant strain, stronger effect = higher value
# In short: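 Readout: yeast growth inhibition, expressed relative to vehicle-only wells. The test organism is a mutant strain from a panel with lesions in DNA repair or checkpoint genes.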
# [6] = NCI Yeast Anticancer Drug Screen. Data for the mlh1 rad18 strain (AID 175); settings: S. cerevisiae mlh1 rad18 strain growth inhibition, stronger effect = higher value
# In short: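 Test agents were incubated with a yeast strain of defined genotype (DNA damage repair defect). Inhibition of growth was derived by comparison with vehicle-exposed cultures.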
# [7] = at 5.0 µM (retest, dose inferred, filed as 0.5)
# [8] = at 50.0 µM (retest, dose inferred, filed as 5.0)
Structure (SMILES),"growth inhibition [1, 7]","growth inhibition [1, 8]",growth inhibition ([1]; at 50.0 µM),"growth inhibition [2, 7]","growth inhibition [2, 8]",growth inhibition ([2]; at 50.0 µM),"growth inhibition [3, 7]","growth inhibition [3, 8]",growth inhibition ([3]; at 50.0 µM),"growth inhibition [4, 7]","growth inhibition [4, 8]",growth inhibition ([4]; at 50.0 µM),"growth inhibition [5, 7]","growth inhibition [5, 8]",growth inhibition ([5]; at 50.0 µM),"growth inhibition [6, 7]","growth inhibition [6, 8]",growth inhibition ([6]; at 50.0 µM)
O=C(/C=C/c1ccc([N+](=O)[O-])o1)N1CCN(Cc2ccccc2)CC1,38%,78% (active),75.1% (active),33%,75% (active),60%,55%,92% (active),74% (active),35%,60%,38.8%,43%,75% (active),62%,52%,91% (active),58.6%
OCC(O)C(O)C(O)C(/C=N/Nc1ccccc1)=N\Nc1ccccc1 (centres undefined),4%,-3%,51.4%,-1%,-1%,4.95%,20%,16%,70.7% (active),-41%,4%,-0.65%,1%,-89%,4.3%,16%,4%,30.4%
Cc1cc(O)ccc1SC#N,-11%,53%,87.2% (active),-22%,32%,80% (active),-13%,28%,79.9% (active),-3%,21%,73.4% (active),-11%,57%,79.3% (active),7%,66%,83.5% (active)
CCOC(=O)/N=C(\N)SCc1ccccc1,21%,3%,10.9%,-4%,-6%,1.05%,13%,-8%,-12.8%,-7%,-8%,-6.25%,0%,-7%,49.5%,-3%,-2%,-5.95%
O=C(CCCN1CCN2Cc3[nH]c4ccccc4c3CC2C1)c1ccc(F)cc1 (centres undefined),5%,58%,98.8% (active),7%,73% (active),98.7% (active),20%,92% (active),66.8%,2%,59%,95.6% (active),4%,60%,92.1% (active),37%,88% (active),99.3% (active)
Clc1ccc(-c2nnc(-c3ccccn3)o2)c(Cl)c1,4%,99% (active),99.2% (active),-1%,80% (active),28.1%,0%,99% (active),99.2% (active),-2%,83% (active),92.7% (active),1%,94% (active),70.1% (active),1%,96% (active),99.4% (active)
C/C(=N\NC(=S)N1CCC(C)CC1)c1cccc2cccnc12,-5%,98% (active),62.6%,-9%,98% (active),-6.1%,0%,98% (active),83.2% (active),-10%,98% (active),14.2%,2%,98% (active),6.05%,-8%,99% (active),6.35%
COC(=O)c1c(C)cccc1C1CN=NC12Cc1ccc(C)c(C)c1C2=O (centres undefined),2%,31%,61%,0%,47%,43.2%,13%,56%,68.5%,1%,44%,54.1%,8%,81% (active),78.7% (active),-1%,57%,72.8% (active)
COc1c(OC)c(C2(O)C(=O)N(C)c3ccccc32)c(OC)c(OC)c1C1(O)C(=O)N(C)c2ccccc21 (centres undefined),-1%,2%,7.2%,-2%,12%,3.9%,-3%,1%,-4.9%,-10%,-2%,-0.05%,-3%,-2%,4.85%,-1%,22%,7.15%
CCCCCCCCCCCCCCCCCC[N+]1(C)CCC[N+](C)(CCCCCCCCCCCCCCCCCC)CC1 (centres undefined),2%,26%,41.8%,-3%,17%,83.4% (active),2%,53%,47%,0%,3%,7.9%,0%,77% (active),50.6%,2%,24%,84% (active)
NC(=O)N/N=C/C(O)C(O)C(O)C(O)CO (centres undefined),0%,44%,77.1% (active),-4%,1%,59.9%,-1%,16%,35.5%,0%,26%,6.55%,-5%,7%,36.1%,-4%,20%,19.7%
O=Cc1ccc(-c2nccc3c2[nH]c2ccccc23)o1,23%,35%,78.2% (active),15%,17%,26.9%,17%,20%,19.1%,12%,16%,16.1%,24%,14%,8.9%,21%,25%,-1.45%
N#CCc1ccccc1-c1cccc2ccccc12,0%,36%,35.6%,0%,44%,29.4%,-2%,17%,54.8%,3%,24%,41.2%,3%,34%,40%,1%,41%,71.5% (active)
CC(C)N(CCOc1ccc(/C=C/c2ccccc2)cc1)C(C)C,4%,1%,12.1%,4%,1%,-1.45%,8%,2%,55.9%,6%,2%,8.5%,4%,-3%,75.8% (active),6%,4%,9.3%
CC(=O)Nc1cccc(Oc2ccc(Br)cc2[N+](=O)[O-])c1,-3%,66%,58.5%,1%,78% (active),10%,9%,94% (active),83.1% (active),0%,47%,24.7%,-1%,63%,42.6%,20%,89% (active),70.5% (active)
N#CC(CC(Br)CBr)(c1ccccc1)c1ccccc1 (centres undefined),8%,11%,45.9%,8%,24%,40.1%,11%,29%,56%,10%,-2%,36.2%,9%,11%,33.3%,16%,51%,75.5% (active)
C=C1C2Oc3ccccc3C1N(c1ccccc1)O2 (centres undefined),9%,23%,35%,8%,35%,19.9%,4%,62%,66%,4%,24%,39.1%,1%,26%,9.45%,5%,35%,70.5% (active)
C/C(=N\NC(N)=S)c1ccc(Oc2ccccc2)cc1,50%,77% (active),98.9% (active),43%,75% (active),98.5% (active),65%,93% (active),99% (active),27%,70% (active),98.5% (active),35%,70% (active),98.8% (active),63%,89% (active),97.8% (active)
